Measured values reported in the supplement of paper PMC12297408.
Structures can show the parent of a compound that is named as a salt. Out of some 1,300 compounds screened, about 40 (3%) showed activity. Shown is part of a subset that was picked to be rich in actives. Unmarked numbers belong to inactive results.

Test system: Plasmodium falciparum NF54/iGP1_RE9H ulg8 stage V gametocytes
Test: gametocyte viability (luciferase signal relative to DMSO control) (% of DMSO control); higher = less gametocytocidal activity, active = 50 or less
Details: exposure time: 72 h
Procedure, shortened: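 NF54/iGP1_RE9Hulg8 stage V gametocytes (day 12; ~2.5% gametocytemia, 3% hematocrit) were incubated with compounds at 10 µM or 1 µM final, in one well each, for 72 h at 37 °C in medium with 0.5% Albumax II. Luminescence after D-luciferin addition was read on an IVIS Lumina II. Viability refers to the mean of plate DMSO vehicle wells.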

SMILES | gametocyte viability (concentration: 1 µM) | gametocyte viability (concentration: 10 µM)
CN1CCN(CCCN2c3ccccc3Sc3ccc(C(F)(F)F)cc32)CC1 [Trifluoperazine dihydrochloride] | 82.8 | 46.8 (active)
CC1(C)O[C@@H]2C[C@H]3[C@@H]4C[C@H](F)C5=CC(=O)C=C[C@]5(C)[C@@]4(F)[C@@H](O)C[C@]3(C)[C@]2(C(=O)CO)O1 [Fluocinolone acetonide] | 83.3 | 83.3
CCC(C)(C)C(=O)O[C@H]1C[C@@H](C)C=C2C=C[C@H](C)[C@H](CC[C@@H]3C[C@@H](O)CC(=O)O3)[C@H]21 [Simvastatin] | 80.4 | 85.5
O=C1c2c(O)cccc2Cc2cccc(O)c21 [Anthralin] | 89.3 | 86.9
N=C(N=C(N)N)N1CCOCC1 [Moroxidine hydrochloride] | 83.9 | 87.9
Cc1c(F)c(N2CCNC(C)C2)cc2c1c(=O)c(C(=O)O)cn2C1CC1 (configuration not stated) [Grepafloxacin] | 93.9 | 95.3
CN1CCN2c3ncccc3Cc3ccccc3C2C1 (configuration not stated) [Mirtazapine] | 79.6 | 77.4
CC(=O)OCC(=O)[C@@]1(O)CC[C@H]2[C@@H]3CCC4=CC(=O)CC[C@]4(C)[C@@]3(F)[C@@H](O)C[C@@]21C [Fludrocortisone acetate] | 79.5 | 75.8
CCC(C)(C)c1ccc(CC(C)CN2C[C@@H](C)O[C@@H](C)C2)cc1 (some centres not stated) [Amorolfine hydrochloride] | 79.2 | 71.3
CN(C)CCCN1c2ccccc2Sc2ccc(C(F)(F)F)cc21 [Triflupromazine hydrochloride] | 83.7 | 81.5
CC(C)(Oc1ccc(CCNC(=O)c2ccc(Cl)cc2)cc1)C(=O)O [Bezafibrate] | 98.6 | 97
Clc1ccc2nsnc2c1NC1=NCCN1 [Tizanidine HCl] | 93.4 | 98.4
CCCCNc1c(C(=O)OCC)c(C)nc2c1cnn2CC [Tracazolate hydrochloride] | 88.5 | 76.3
COc1ccccc1N1CCN(CCCCNC(=O)c2ccc3ccccc3c2)CC1 | 82.8 | 73.7
COc1cc2ncnc(Nc3ccc(F)c(Cl)c3)c2cc1OCCCN1CCOCC1 [Gefitinib] | 95.8 | 85.9
CC(C)(Sc1cc(C(C)(C)C)c(O)c(C(C)(C)C)c1)Sc1cc(C(C)(C)C)c(O)c(C(C)(C)C)c1 [Probucol] | 84.2 | 85.2
CCCCC1C(=O)N(c2ccccc2)N(c2ccccc2)C1=O [Phenylbutazone] | 91 | 85.4
C[C@H]1[C@H](NC(=O)/C(=N\OC(C)(C)C(=O)O)c2csc(N)n2)C(=O)N1S(=O)(=O)O [Aztreonam] | 96.9 | 96
COc1cc2nc(N3CCN(C(=O)c4ccco4)CC3)nc(N)c2cc1OC [Prazosin hydrochloride] | 90.8 | 42.9 (active)

SMILES | gametocyte viability (concentration: 1 µM) | gametocyte viability (concentration: 10 µM)
CC(N)CCCC(C)(C)O (configuration not stated) [Heptaminol hydrochloride] | 82.3 | 84.6
CN(C)CCN(Cc1ccc(Cl)cc1)c1ccccn1 [Chloropyramine hydrochloride] | 87.4 | 90.3
COc1cccc2c1C(=O)c1c(O)c3c(c(O)c1C2=O)C[C@@](O)(C(=O)CO)C[C@@H]3O[C@H]1C[C@H](N)[C@H](O)[C@H](C)O1 [Doxorubicin hydrochloride] | 64.5 | 19 (active)
CN(C)CCOC1=Cc2ccccc2Sc2ccc(Cl)cc21 [Zotepine] | 91.1 | 86
Nc1nc(CC(=O)Nc2ccc(CCNC[C@H](O)c3ccccc3)cc2)cs1 [Mirabegron] | 91.9 | 90.8
O=C1CC2(CCCC2)CC(=O)N1CCCCN1CCN(c2ncccn2)CC1 [Buspirone hydrochloride] | 83.9 | 65.7
CCCCC(CC)CNC(=N)NC(=N)NCCCCCCNC(=N)NC(=N)NCC(CC)CCCC (configuration not stated) [Alexidine dihydrochloride] | 36.2 (active) | 0.515 (active)
O=C1c2cccc(O)c2C(=O)c2c(O)cccc21 [1,8-Dihydroxyanthraquinone] | 82.8 | 85.1
CC(C)Nc1cccnc1N1CCN(C(=O)c2cc3cc(NS(C)(=O)=O)ccc3[nH]2)CC1 [Delavirdine] | 92.5 | 95.8
CCN(CC)CCCC(C)Nc1c2ccc(Cl)cc2nc2ccc(OC)cc12 (configuration not stated) [Quinacrine dihydrochloride dihydrate] | 113 | 44.5 (active)
CCC1=C(C)CN(C(=O)NCCc2ccc(S(=O)(=O)NC(=O)N[C@H]3CC[C@H](C)CC3)cc2)C1=O [Glimepiride] | 97.7 | 101
NNC(=O)c1ccncc1 [Isoniazid] | 80.8 | 83.4
OCCN1CCN(CC/C=C2/c3ccccc3Sc3ccc(Cl)cc32)CC1 [Zuclopenthixol hydrochloride] | 100 | 95.8
CNC1(C)C2CCC(C2)C1(C)C (configuration not stated) [Mecamylamine hydrochloride] | 93.8 | 94.3
CN1CCCN=C1/C=C/c1cccc(O)c1 [Oxantel pamoate] | 80.4 | 87.7
COc1cc2nc(N3CCN(C(=O)C4COc5ccccc5O4)CC3)nc(N)c2cc1OC (configuration not stated) [Doxazosin mesylate] | 86.5 | 63.2
CC(C)(C)NC(=O)[C@@H]1CN(Cc2cccnc2)CCN1C[C@@H](O)C[C@@H](Cc1ccccc1)C(=O)N[C@H]1c2ccccc2C[C@H]1O [Indinavir sulfate] | 67 | 40 (active)
CC(=O)N(O)CCCCCNC(=O)CCC(=O)N(O)CCCCCNC(=O)CCC(=O)N(O)CCCCCN [Deferoxamine mesylate] | 90.6 | 82.7
CCN(CCCc1ccccc1)CCCc1ccccc1 [Alverine citrate salt] | 82.3 | 82

SMILES | gametocyte viability (concentration: 1 µM) | gametocyte viability (concentration: 10 µM)
CN1C(=O)OC(C)(C)C1=O [Trimethadione] | 82.9 | 88.6
NC[C@@H]1O[C@H](O[C@H]2[C@@H](O)[C@H](O[C@@H]3[C@@H](O)[C@H](N)C[C@H](N)[C@H]3O[C@H]3O[C@H](CN)[C@@H](O)[C@H](O)[C@H]3N)O[C@@H]2CO)[C@H](N)[C@@H](O)[C@@H]1O [Neomycin sulfate] | 81.7 | 84.7
C[C@]12CC[C@@H]3c4ccc(O)cc4CC[C@H]3[C@@H]1CCC2=O [Estrone] | 99.2 | 96.4
Cc1cc(C(C)(C)CC(C)(C)C)ccc1OCCOCC[N+](C)(C)Cc1ccccc1 [Methyl benzethonium chloride] | 88.6 | 6.6 (active)
CC(C)NC[C@@H](O)COc1cccc2ccccc12 [(R)-Propranolol hydrochloride] | 93.4 | 89
O=C(O)CN(CCN(CC(=O)O)CC(=O)O)CCN(CC(=O)O)CC(=O)O [Pentetic acid] | 101 | 101
O=C1c2c(O)ccc(O)c2C(=O)c2c(NCCNCCO)ccc(NCCNCCO)c21 [Mitoxantrone dihydrochloride] | 86.2 | 12.9 (active)
COc1cc(C(=O)OCCCN2CCCN(CCCOC(=O)c3cc(OC)c(OC)c(OC)c3)CC2)cc(OC)c1OC [Dilazep dihydrochloride] | 85.4 | 94.7
CN1CCC(=C2c3ccccc3CC(=O)c3sccc32)CC1 [Ketotifen fumarate] | 79.5 | 84.2
CC(C(O)c1ccc(O)cc1)N1CCC(Cc2ccccc2)CC1 (configuration not stated) [Ifenprodil tartrate] | 81.9 | 79.7
OCCN1CCN(CCCN2c3ccccc3Sc3ccc(C(F)(F)F)cc32)CC1 [Fluphenazine dihydrochloride] | 89.1 | 68.1
O=C(O)[C@H]1/C(=C/CO)O[C@@H]2CC(=O)N21 [Potassium clavulanate] | 91.1 | 87.4
C=CC(N)CCC(=O)O (configuration not stated) [Vigabatrin] | 84.9 | 90.6
CN(C)CCN1C(=O)c2ccccc2N(C)c2ccccc21 [Dibenzepine hydrochloride] | 84.8 | 91.3
CC(C)(C)CC(C)(C)c1ccc(OCCOCC[N+](C)(C)Cc2ccccc2)cc1 [Benzethonium chloride] | 82.1 | 9.32 (active)
O=C(O)c1ccccc1C(=O)Nc1ccc(S(=O)(=O)Nc2nccs2)cc1 [Phthalylsulfathiazole] | 82.3 | 85.4
Cc1c(N(C)C)c(=O)n(-c2ccccc2)n1C [Amidopyrine] | 99 | 95.3
O=C1C(=O)c2ccccc2C(O)=C1C1CCC(c2ccc(Cl)cc2)CC1 (configuration not stated) [Atovaquone] | 91.4 | 99.6
